This is an account of results in PubChem BioAssay AID1259418 (Broad Institute, 2018).

Each structure is given as a SMILES string. The whole screen tested about 3,400 compounds, of which about 840 (25%) were called active. Another 11% or so got no clear call; they are omitted. Not all results are given here. Measured potencies and affinities stand elsewhere. Values without a mark were called inactive.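 Rule for the calls: active = fitted half-maximal concentration of signal decrease at or below twice the sample's top tested concentration; inconclusive = flat curve between -70 and -30 percent, or poor fit; inactive = flat within 30 percent, signal rise, or potency above limit.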

The assay is described as follows: inhibitors of Toxoplasma growth in IFN-γ-primed HeLa – cell-based, ME49Luc, luciferase, 72 h, dose response (AID 1259418). The note with it: T. gondii ME49Luc in IFN-y HeLa, stronger effect = lower value, -100% = high-dose IFN-γ control wells; at 19.5 µM unless noted.
`O=C(Cn1c(=O)c(S(=O)(=O)c2ccccc2)cc2ccccc21)N1CCCC1`: the max activity was -8.97% [at 0.16 µM]. As for `COc1ccc(-c2nc(Nc3cc(C)ccc3OC)c3ccccc3n2)cc1`, the max activity was 19.6%. The result for `Cc1ccc(CC(=O)Nc2ccc(-c3nc(-c4ccccc4)co3)cc2)cc1` reads 9.88% [at 5 µM]; that for `O=C(CC1Nc2c3ccccc3nc(=S)n2C1=O)NCCc1ccc(Cl)cc1` (stereo not drawn), -20.4% [at 0.16 µM].

For `CCOC(=O)C(=O)Nc1ccc(-c2nc(-c3cc(C)ccc3C)co2)cc1`, the max activity was 15.3% [at 0.16 µM]. For `COc1cc(OC)c(NC(=O)Nc2ccc(-c3nc(-c4ccc(C)cc4)co3)cc2)cc1Cl` the value was 86.6%; for `NC(=O)C1(N2CCCCC2)CCN(c2ccc(NC(=O)c3ccccc3F)cc2C(=O)O)CC1`, -16.3% [at 0.35 µM].

In the case of `Cc1ccc(C(=O)Nc2ccc(N3CCC(C(N)=O)(N4CCCCC4)CC3)c(C(=O)O)c2)cc1`, the max activity was 15% [at 2.6 µM]. The result for `CCOC(=O)C1CCC(CNC(=O)Nc2ccc(-c3nc(-c4ccc(C)cc4C)co3)cc2)CC1` (stereo not drawn) reads -7.93% [at 0.35 µM]. As to `COc1cc(NC(=O)CN2CCC3(CC2)N=C(c2cccc(F)c2)C(=O)N3)cc(OC)c1`, the max activity is -16.9%. As for `Cc1ccc(-c2coc(-c3ccc(NC(=O)Nc4ccc(C)c(F)c4)cc3)n2)c(C)c1`, the max activity was 14.2%.

Regarding `COc1ccc(-c2nc(Cn3c(=O)c4c(C)cc(C)nc4n(-c4ccccc4)c3=O)c(C)o2)cc1`, the max activity is -4.82% [at 10 µM]. For `COc1cccc(C(=O)Nc2ccc(-c3nc(-c4ccccc4)co3)cc2)c1` the value was -14.9% [at 10 µM]; for `COc1cccc(NC(=O)CN2CCC3(CC2)N=C(c2ccc(F)cc2)C(=O)N3)c1`, -15.6% [at 0.68 µM].

Turning to `COc1cccc(C(=O)Nc2ccc(-c3nc(-c4ccc(C)cc4)co3)cc2)c1`, the max activity is 73.1%.

For `CCOc1ccc(-c2nc3c(s2)CN(S(=O)(=O)c2ccc(C(C)C)cc2)CC3)cc1`, the max activity is 12.8%. For `O=C(CC1N=C2c3ccccc3N=C(SCc3cc(=O)n4cc(Cl)ccc4n3)N2C1=O)NCc1ccco1` (stereo not drawn) the value was 13% [at 10 µM]; for `Cc1ccc(C(=O)Nc2c(C(=O)N3CCCC3)[nH]c3ccccc23)cc1`, 14.8% [at 2.6 µM]; for `O=C(Cc1ccc(F)cc1)N1CCC2(CC1)Nc1ccc(Cl)cc1-n1cccc12`, -6.77% [at 5 µM].

In the case of `COc1ccc2c(c1)NC1(CCN(C(=O)Cc3ccc(Cl)cc3)CC1)c1cccn1-2`, the max activity is 7.11% [at 10 µM].

Consider `CN(C)C(=O)COCc1cncc2c1CCN(c1ccccn1)C2`, for which the max activity is 11.3% [at 10 µM]. The result for `CCc1nc(OCC(=O)Nc2cccc(SC)c2)c2ccccc2n1` reads 9.62% [at 0.16 µM]; that for `CCN1C(=O)CCc2cc(NC(=O)CC(C)C)ccc21`, 6.42% [at 0.35 µM]. For `O=C(C[C@@H]1CC[C@H]2[C@@H](COC[C@H](O)CN2Cc2ccc(Oc3ccccc3)cc2)O1)N1CCN(c2ccccc2)CC1` the value was 16% [at 10 µM]. Regarding `O=C(C[C@H]1CC[C@@H]2[C@H](COC[C@H](O)CN2C(=O)c2cc(Cl)cc(Cl)c2)O1)N1CCc2ccccc2C1`, the max activity is -23.1%. Take `O=C(C[C@@H]1CC[C@@H]2[C@H](COC[C@H](O)CN2Cc2ccc3c(c2)OCO3)O1)N1CCCCC1`: the max activity was 28.4%. Regarding `O=C(C[C@H]1CC[C@H]2[C@@H](COC[C@@H](O)CN2S(=O)(=O)c2ccccc2F)O1)N1CCC(Cc2ccccc2)CC1`, the max activity is 25.4% [at 10 µM]. As for `COc1ccccc1-c1nc(Cn2nnc(-c3nc(-c4cccc(C)c4)no3)c2C)c(C)o1`, the max activity was 6.08% [at 0.35 µM]. The result for `CCOc1ccc(-c2nc3c([nH]2)c(=O)n(C)c(=O)n3C)cc1OC` reads 30.3% [at 10 µM]; that for `CC1=NN(C2CCS(=O)(=O)C2)C(=O)C1(Sc1ccccc1)Sc1ccccc1` (stereo not drawn), -15.9% [at 10 µM]. The result for `COc1ccc(CC(=O)Nc2ccc(-c3nc(-c4ccc(C)cc4C)co3)cc2)cc1` reads 23.3% [at 0.68 µM]; that for `CN1CCN(Cc2cnc3n2CCN(CC2CCOCC2)C3)CC1`, 10.5%. For `O=C(C[C@H]1CC[C@H]2[C@@H](COC[C@H](O)CN2Cc2cc(F)ccc2F)O1)NCc1ccc(Oc2ccccc2)cc1` the value was 17.6% [at 2.6 µM]; for `O=C(C[C@H]1CC[C@@H]2[C@H](COC[C@H](O)CN2Cc2cc(F)ccc2F)O1)NCc1ccc(Oc2ccccc2)cc1`, 17.5% [at 5 µM]. Consider `Cc1ccc(C)c(NC(=O)CN2CCC3(CC2)N=C(c2ccc(F)cc2)C(=O)N3)c1`, for which the max activity was 21.8% [at 10 µM]. For `Cc1cccc(-c2nc(CSc3nc4c(c(=O)[nH]3)CN(C(C)C)CC4)c(C)o2)c1` the value was 19.2% [at 0.68 µM]. In the case of `O=C(CC1CCCCC1)Nc1ccc(-c2nc(-c3ccccc3)co2)cc1`, the max activity was 19.4%. With `Cc1ccc(NC(=O)Nc2ccc(-c3nc(-c4ccccc4)co3)cc2)cc1F`, the max activity is 16.5% [at 0.16 µM].

Turning to `O=C(Cn1c(=O)c(S(=O)(=O)c2ccccc2)cc2ccccc21)NCc1ccccc1Cl`, the max activity is -23.2% [at 0.16 µM]. For `CCOC(=O)CNC(=O)Nc1ccc(-c2nc(-c3cc(C)ccc3C)co2)cc1` the value was 5.17% [at 0.68 µM].

As for `Cc1ccc(CN2CCC3(CC2)N=C(c2ccc(C)cc2)C(=O)N3)cc1`, the max activity was 12.6% [at 2.6 µM].

Regarding `Cc1ccc(-c2coc(-c3ccc(NC(=O)C(C)(C)C)cc3)n2)cc1`, the max activity was 29.4% [at 10 µM]. `CCS(=O)(=O)N1[C@H](CO)[C@@H](c2ccc(C#Cc3ccccc3F)cc2)[C@@H]1C#N`: the max activity is 8.21% [at 10 µM]. The result for `COc1cccc(CC(=O)Nc2ccc(-c3nc(-c4ccc(C)cc4)co3)cc2)c1` reads 20.4%. For `COCCCN1CCc2nc(SCc3nc(-c4ccccc4OC)oc3C)[nH]c(=O)c2C1` the value was 25.6% [at 10 µM]; for `COc1ccc(C(=O)Nc2ccc(-c3nc(-c4ccccc4)co3)cc2)cc1OC`, 14.3% [at 0.16 µM]; for `COC(=O)C1CC23C=CNC4CCC5(c6ccccc6NC15C2C)C43` (stereo not drawn), 26.5% [at 10 µM]. For `COc1ccc(-c2nc3c(s2)CN(S(=O)(=O)c2ccc(F)cc2F)CC3)cc1` the value was 13% [at 5 µM]; for `COC(=O)c1cccc(NC(=O)Nc2ccc(-c3nc(-c4cc(C)ccc4C)co3)cc2)c1`, 11.4% [at 5 µM]. For the compound `CCc1cc(C2CCCN2C(=O)Cn2nc(C(F)(F)F)cc2C)on1` (stereo not drawn), the max activity is -8.33% [at 5 µM].

Regarding `Cc1ccccc1-c1nc(CN2CCN(C(=O)Nc3cccc(C)c3C)CC2)c(C)o1`, the max activity was -5.68% [at 2.6 µM]. Consider `COCCCNC(=O)Cn1c(=O)c(S(=O)(=O)c2ccccc2)cc2cc(C)ccc21`, for which the max activity was 5.8% [at 2.6 µM].

For the compound `Cc1ccc(NC(=O)Nc2ccc(-c3nc(-c4cccc(Br)c4)co3)cc2)cc1`, the max activity was 18.1% [at 0.16 µM].

`COc1ccc(NC(=O)N2CCc3nc(-c4ccccc4)sc3C2)c(OC)c1`: the max activity was 19.6% [at 10 µM]. For `Cc1ccc(-c2ccc(OCCNC(=O)c3sc(-c4ccccc4)nc3C)nn2)cc1`, the max activity was 10.9% [at 2.6 µM]. For `Cc1cc(C2CCCN2C(=O)c2cc(C(F)(F)F)nn2C)on1` (stereo not drawn) the value was 8.24% [at 1.35 µM]; for `Cc1nc(-c2ccc(F)cc2)sc1-c1ccc(SCc2ccccn2)nn1`, 11.9%; for `Cc1ccc(-c2coc(-c3ccc(NC(=O)Cc4ccccc4C)cc3)n2)cc1`, 19%.

As to `Cc1ccccc1NC(=O)N1C[C@H]2C[C@H](C(=O)NC3CCC3)[C@@H](C1)O2`, the max activity was 41.9%. Turning to `COc1ccc(C(=O)Nc2ccc(-c3nc(-c4ccc(C)cc4C)co3)cc2)cc1`, the max activity was 25.2% [at 0.35 µM]. Consider `COc1cc(NC(=O)Nc2ccc(-c3nc(-c4cc(C)ccc4C)co3)cc2)cc(OC)c1`, for which the max activity is 6.94% [at 0.08 µM]. Take `COc1ccc(NC(=O)Nc2ccc(-c3nc(-c4ccc(C)cc4C)co3)cc2)cc1`: the max activity is -20.8% [at 0.16 µM].

As for `COc1cc(OC)cc(C(=O)Nc2ccc(-c3nc(-c4cc(C)ccc4C)co3)cc2)c1`, the max activity was 19.3% [at 0.16 µM]. On to `COc1ccc(-c2nc3c(s2)CN(S(=O)(=O)c2ccc(C(C)(C)C)cc2)CC3)cc1`, for which the max activity was 5.19%. For `COc1ccc(-c2nc(Nc3ccccc3C)c3ccccc3n2)cc1`, the max activity was -9.66% [at 10 µM]. `COc1ccc(CCNc2ncnc3c2cnn3-c2ccccc2)cc1OC`: the max activity was 24.5% [at 5 µM]. `CCSc1ccc2c(c1)N(CCCN1CCN(C)CC1)c1ccccc1S2`: the max activity was 26.9%.

Consider `CCOC(=O)Cc1ccc(NC(=O)Nc2ccc(-c3nc(-c4ccccc4)co3)cc2)cc1`, for which the max activity was 9.92% [at 2.6 µM]. The result for `Fc1cccc(-c2ccc(C3[C@H]4CNC[C@@H]3N4Cc3ccccn3)cc2)c1` (stereo partly drawn) reads 18.9% [at 5 µM]. With `COc1cc(CN2C[C@@H]3N[C@H](C2)C3c2ccc(-c3ccc(C#N)cc3)cc2)cc(OC)c1` (stereo partly drawn), the max activity was 27% [at 10 µM]. For `OC[C@@H]1[C@@H](c2ccc(-c3cccnc3)cc2)[C@@H]2CN(Cc3ccccn3)CCCCN12` the value was -5.02% [at 1.2 µM]; for `OC[C@@H]1[C@@H](c2ccc(-c3cccc(F)c3)cc2)[C@@H]2CN(Cc3cncnc3)CCCCN12`, 12.9%; for `COc1cccc(-c2ccc(C3[C@H]4CNC[C@@H]3N4Cc3nccs3)cc2)c1` (stereo partly drawn), 51.8% [at 21 µM].
